Laboratory results reported in ChEMBL document CHEMBL3988442, “University of Dundee, Small-Polar-MMV Screening Library” (2021).
About 1,200 (3.2%) of roughly 38,000 compounds showed an effect of 50% or more. The median lay at about -58%. The sample as a whole holds a higher share of strong results than the screen did.

Each compound was assayed on Plasmodium falciparum (assay: Calibr Malaria Delayed Death Assay SOP). Settings: concentration 4.99e-06 (unit not given; other assays of the set use mol/L).
Assay type: functional, organism-based
Set-up: scale not given: in the data most compounds retested in dose-response had high values

Row | Compound | Percent Effect [%]
1 | COCC1CCN(C(=O)c2cn(Cc3ccccc3F)nn2)CC1 | -60.58
2 | Cc1ncsc1C(=O)NC1CCN(CC(N)=O)CC1 | -67.12
3 | Cc1c(C(=O)N2CCCC2c2cnn(C)c2)cnn1-c1ccccc1 (stereo not given) | -71.93
4 | CCN1CCN(c2ccc(F)cc2C(C)NCc2cscn2)CC1 (stereo not given) | 80.23
5 | CCN(CC)C(=O)COc1nc(C(C)C)no1 | -177.8
6 | O=C(NCCn1cccn1)c1ccn(-c2cccc(F)c2)n1 | -72.56
7 | Cc1cccc2[nH]c(-c3cn(C4CCNCC4)nn3)nc12 | 72.76
8 | Cc1noc(C)c1CN1CCO[C@H]2CN(Cc3cnn(C)c3)C[C@H]21.O=C(O)C(F)(F)F.O=C(O)C(F)(F)F | 11.54
9 | O=C(NCc1ccccc1CN1CCOCC1)c1ccc(Br)cc1F | -44.16
10 | Cc1nc(CSCc2ccc(OCC(F)(F)F)nc2)no1 | -117.9
11 | Cc1nc(C2CCCN2C(=O)CCCn2cncn2)no1 (stereo not given) | -14.54
12 | COCC(O)CNc1ccc(C#N)cc1C(F)(F)F (stereo not given) | -11.9
13 | NC(=O)c1ccc(N2CCCCC2)c(NC(=O)c2ccc(Br)cc2)c1 | 70.21
14 | O=C(CNc1cc(-n2cnnn2)ccc1F)Nc1cc(F)ccc1F | 1.352
15 | CCn1ncc(Cl)c1CN(C)C(=O)CCn1ncc(Br)c1C | -15.28
16 | CCc1cc(CN(C)C(=O)c2cnc3c(c2)nc(N)n3CC)on1 | -104.3
17 | CN1CCN(c2ccc(NC(=O)c3ccccn3)c(C(F)(F)F)c2)CC1 | -41.85
18 | O=C(O)C(F)(F)F.O[C@@H]1CCN(CC2CCOC2)[C@H]1Cc1ccccc1 (stereo not given in full) | -110.3
19 | Cc1cc(N2CCCC(O)(CN(C)C)C2)c2cc3c(cc2n1)OCO3 (stereo not given) | 79.58
20 | CC(=O)N1CCCN(C(=O)c2cnn(C(C)(C)C)c2C)CC1 | -71.74
21 | CC1CCN(C(=O)C(C)Oc2ccc3c(c2)OCO3)CC1 (stereo not given) | -27.65
22 | CC(=O)N1CCO[C@@H]2CN(C(=O)NCc3ccccc3)CC[C@@H]2C1 | -111.3
23 | CC(C(=O)Nc1cc(F)ccc1F)N1CCN(Cc2ncc[nH]2)CC1 (stereo not given) | -135.8
24 | Cc1cc(C)c(N(CC(O)CNCc2ccco2)S(C)(=O)=O)c(C)c1.O=C(O)c1ccccc1 (stereo not given) | 59.67
25 | Nc1nc2c(c(NCc3cnc4c(c3)CCC4)n1)CCNC2 | -34.51
26 | CCCc1nnc(N2CCN(Cc3ccccc3OC)CC2)o1 | -122.5
27 | CC(C)=CCN1CCC2(CC1)CC(=O)N(Cc1cc(F)cc(F)c1)C2 | 74
28 | CN(Cc1cccc(C#N)c1)c1ncc(C(N)=O)cc1Cl | -70.4
29 | O=C(C1CCCC1)N1CCC(c2n[nH]c3nccnc23)CC1 | -90.69
30 | NS(=O)(=O)c1ccc(NCc2ccccc2F)cc1C(F)(F)F | -7.015
